Test results as given in ChEMBL document CHEMBL4513146, “CO-ADD screening of Karazin Kharkiv National University (Ukraine) compounds”.
Measured potencies and affinities stand elsewhere.

Each molecule was assayed on Candida albicans. Conditions: Concentration 32 ug.mL-1; ASSAY_TEST Inhibition of Fungal Growth; detection method Absorption (OD530).

Compound	Inhibition [%]
COc1ccccc1N1CCN(C(=O)CSc2nnc3c(=O)n(-c4ccccc4)ccn23)CC1	1.3
O=C(Cn1nc2c(SC3CCCCC3)nccn2c1=O)Nc1ccc(Cl)cc1F	1.51
Cc1ccc(-c2nc(CSc3nc4ccccc4n4c(C(C)C)nnc34)c(C)o2)cc1	2.71
Cc1ccc(-c2ccc3nn(Cc4cccc(Br)c4)c(=O)n3n2)cc1C	0.19
COc1ccc(NC(=O)Cn2nc3c4cc(-c5ccc(OC)cc5)nn4ccn3c2=O)cc1	2.73
Cc1ccc(CNC(=O)Cn2nc3c(Sc4cccc(F)c4)nccn3c2=O)cc1	4.04
O=C(Cn1nc2c(N3CCOCC3)nccn2c1=O)N1CCN(c2ccccc2F)CC1	0.78
Cc1cc2nn(CC(=O)NCc3ccccc3)c(=O)n2c(Nc2ccc(C)c(F)c2)n1	6.49
Cc1ccc(Sc2nccn3c(=O)n(CC(=O)Nc4ccc(F)c(Cl)c4)nc23)c(C)c1	10.6
O=C(Cn1nc2ccc(-c3ccccc3)nn2c1=O)Nc1cccc(Cl)c1	18.56
Cc1cccc(Oc2nc3ccccc3n3c(=O)n(CC(=O)NCc4ccco4)nc23)c1C	36.74
Cc1ccccc1NC(=O)Cn1nc2c3cc(-c4ccc(Cl)cc4)nn3ccn2c1=O	1.52
Cc1ccc(NC(=O)Cn2nc3ccc(SCc4ccc(Cl)cc4)nn3c2=O)cc1C	3.97
COc1ccc(-c2cc3c4nnc(CCC(=O)NCc5ccccc5Cl)n4ccn3n2)cc1	1.3
Cc1ccc(NC(=O)Cn2nc3ccc(SC4CCCCC4)nn3c2=O)c(Cl)c1	5.14
O=c1n(Cc2nc(-c3ccc4c(c3)OCO4)no2)nc2ccc(-c3ccccc3)nn12	6.34
COC(=O)c1ccc(CN(c2ccc(Cl)cc2)S(=O)(=O)c2ccc3nncn3c2)o1	-1.37
Cc1ccccc1Oc1nc2ccccc2n2c(=O)n(CC(=O)NCc3ccc4c(c3)OCO4)nc12	19.82
O=C(Cn1nc2c(Oc3ccccc3)nccn2c1=O)Nc1ccccc1C(F)(F)F	0.13
Cc1cc2nn(CC(=O)Nc3cc(F)ccc3C)c(=O)n2c(Nc2ccc(C)c(F)c2)n1	3.99

Compound	Inhibition [%]
Cc1ccc(Oc2nccn3c(=O)n(CC(=O)N4CCN(c5ccccc5F)CC4)nc23)cc1	-0.66
Cc1nnc2c(=O)n(CC(=O)Nc3cccc(F)c3)c3ccccc3n12	1.2
Cc1cccc(C)c1NC(=O)Cn1nc2n(C)c(=O)c3c(c(-c4ccccc4)cn3C)n2c1=O	0.83
Cc1ccc(NC(=O)CSc2nnc3ccc(C(=O)Nc4cccc(F)c4)cn23)cc1F	-0.33
COc1cccc(Sc2nc3ccccc3n3c(=O)n(CC(=O)Nc4ccc(Cl)cc4)nc23)c1	36.59
Cc1ccc(C)c(NC(=O)Cn2nc3c(N4CCCC(C)C4)nccn3c2=O)c1 (stereo not drawn)	2.37
Cc1ccc(NC(=O)CSc2nc3ccccc3n3c(C(C)C)nnc23)c(Cl)c1	27.99
O=c1c2nn(Cc3ccc(F)cc3)c(=O)n2ccn1-c1ccccc1	2.87
CCCCN(C)c1ccc2nnc(CCc3nc(-c4cccc(Br)c4)no3)n2n1	15.05
COC(=O)c1ccccc1NC(=O)Cn1nc2c(Oc3ccccc3C)nccn2c1=O	0.12
Cc1ccc(Cl)cc1NC(=O)CSc1nnc2ccc(C(=O)Nc3cccc(F)c3)cn12	4.15
Cc1ccc(NC(=O)Cn2nc3c4c5c(sc4ncn3c2=O)CCCC5)cc1C	3.92
O=C(Cn1nc2c(N3CCOCC3)nccn2c1=O)NCc1ccc(Cl)cc1	3.53
CCOC(=O)c1ccccc1NC(=O)Cn1nc2c(Oc3ccccc3)nccn2c1=O	0.37
CCOC(=O)c1ccc(NC(=O)Cn2nc3ccc(C(=O)Nc4cccc(C)c4)cn3c2=O)cc1	1.34
CCOc1cccc(CNC(=O)CCc2nnc3ccc(-c4ccc(C)cc4)nn23)c1	2
O=C(Cn1nc2c3cc(-c4ccc(Cl)cc4)nn3ccn2c1=O)NCc1ccccc1	3.19
CCCCc1ccc(NC(=O)Cn2nc3c(N4CCN(c5ccccc5C)CC4)nccn3c2=O)cc1	48.6
COc1cccc(CN(c2ccc(Cl)cc2)S(=O)(=O)c2ccc3nncn3c2)c1	2.49

The molecules below were run on Cryptococcus neoformans. Conditions: Concentration 32 ug.mL-1; ASSAY_TEST Inhibition of Fungal Growth; detection method Resazurin; Absorption (OD600-OD570); plate type 384well; NBS; CORNING #3640.

Compound	Inhibition [%]
COc1ccccc1N1CCN(C(=O)CSc2nnc3c(=O)n(-c4ccccc4)ccn23)CC1	-12.92
O=C(Cn1nc2c(SC3CCCCC3)nccn2c1=O)Nc1ccc(Cl)cc1F	-29.46
Cc1ccc(-c2nc(CSc3nc4ccccc4n4c(C(C)C)nnc34)c(C)o2)cc1	-13.81
Cc1ccc(-c2ccc3nn(Cc4cccc(Br)c4)c(=O)n3n2)cc1C	-18.95
COc1ccc(NC(=O)Cn2nc3c4cc(-c5ccc(OC)cc5)nn4ccn3c2=O)cc1	-13.09
Cc1ccc(CNC(=O)Cn2nc3c(Sc4cccc(F)c4)nccn3c2=O)cc1	-11.39
O=C(Cn1nc2c(N3CCOCC3)nccn2c1=O)N1CCN(c2ccccc2F)CC1	-5.23
Cc1cc2nn(CC(=O)NCc3ccccc3)c(=O)n2c(Nc2ccc(C)c(F)c2)n1	-3.12
Cc1ccc(Sc2nccn3c(=O)n(CC(=O)Nc4ccc(F)c(Cl)c4)nc23)c(C)c1	-11.17
O=C(Cn1nc2ccc(-c3ccccc3)nn2c1=O)Nc1cccc(Cl)c1	-15.44
Cc1cccc(Oc2nc3ccccc3n3c(=O)n(CC(=O)NCc4ccco4)nc23)c1C	-27.2
Cc1ccccc1NC(=O)Cn1nc2c3cc(-c4ccc(Cl)cc4)nn3ccn2c1=O	-18.17
Cc1ccc(NC(=O)Cn2nc3ccc(SCc4ccc(Cl)cc4)nn3c2=O)cc1C	-21.31
COc1ccc(-c2cc3c4nnc(CCC(=O)NCc5ccccc5Cl)n4ccn3n2)cc1	-11.66
Cc1ccc(NC(=O)Cn2nc3ccc(SC4CCCCC4)nn3c2=O)c(Cl)c1	-13.64
O=c1n(Cc2nc(-c3ccc4c(c3)OCO4)no2)nc2ccc(-c3ccccc3)nn12	-13.29
COC(=O)c1ccc(CN(c2ccc(Cl)cc2)S(=O)(=O)c2ccc3nncn3c2)o1	-1.27
Cc1ccccc1Oc1nc2ccccc2n2c(=O)n(CC(=O)NCc3ccc4c(c3)OCO4)nc12	-16.39
O=C(Cn1nc2c(Oc3ccccc3)nccn2c1=O)Nc1ccccc1C(F)(F)F	-8.9
Cc1cc2nn(CC(=O)Nc3cc(F)ccc3C)c(=O)n2c(Nc2ccc(C)c(F)c2)n1	-7.37

Compound	Inhibition [%]
Cc1ccc(Oc2nccn3c(=O)n(CC(=O)N4CCN(c5ccccc5F)CC4)nc23)cc1	-23.01
Cc1nnc2c(=O)n(CC(=O)Nc3cccc(F)c3)c3ccccc3n12	-2.05
Cc1cccc(C)c1NC(=O)Cn1nc2n(C)c(=O)c3c(c(-c4ccccc4)cn3C)n2c1=O	-9.16
Cc1ccc(NC(=O)CSc2nnc3ccc(C(=O)Nc4cccc(F)c4)cn23)cc1F	-4.6
COc1cccc(Sc2nc3ccccc3n3c(=O)n(CC(=O)Nc4ccc(Cl)cc4)nc23)c1	-25.56
Cc1ccc(C)c(NC(=O)Cn2nc3c(N4CCCC(C)C4)nccn3c2=O)c1 (stereo not drawn)	-8.1
Cc1ccc(NC(=O)CSc2nc3ccccc3n3c(C(C)C)nnc23)c(Cl)c1	-3.15
O=c1c2nn(Cc3ccc(F)cc3)c(=O)n2ccn1-c1ccccc1	-6.47
CCCCN(C)c1ccc2nnc(CCc3nc(-c4cccc(Br)c4)no3)n2n1	-17.7
COC(=O)c1ccccc1NC(=O)Cn1nc2c(Oc3ccccc3C)nccn2c1=O	-8.78
Cc1ccc(Cl)cc1NC(=O)CSc1nnc2ccc(C(=O)Nc3cccc(F)c3)cn12	-1.38
Cc1ccc(NC(=O)Cn2nc3c4c5c(sc4ncn3c2=O)CCCC5)cc1C	-29.29
O=C(Cn1nc2c(N3CCOCC3)nccn2c1=O)NCc1ccc(Cl)cc1	-3.97
CCOC(=O)c1ccccc1NC(=O)Cn1nc2c(Oc3ccccc3)nccn2c1=O	-11.47
CCOC(=O)c1ccc(NC(=O)Cn2nc3ccc(C(=O)Nc4cccc(C)c4)cn3c2=O)cc1	-36.79
CCOc1cccc(CNC(=O)CCc2nnc3ccc(-c4ccc(C)cc4)nn23)c1	-6.55
O=C(Cn1nc2c3cc(-c4ccc(Cl)cc4)nn3ccn2c1=O)NCc1ccccc1	-21.92
CCCCc1ccc(NC(=O)Cn2nc3c(N4CCN(c5ccccc5C)CC4)nccn3c2=O)cc1	-6.75
COc1cccc(CN(c2ccc(Cl)cc2)S(=O)(=O)c2ccc3nncn3c2)c1	-6.94
